# According to ChEMBL document CHEMBL1157539, “Thousands of chemical starting points for antimalarial lead identification” (Nature, 2010):
# Test system: Plasmodium falciparum
# Assay: GSK_TCMDC: Inhibition of Plasmodium falciparum Dd2 in whole red blood cells, using parasite LDH activity as an index of growth. Test compounds present at 2uM
# Assay type: functional
row,Compound,Inhibition [%]
1,CC(=O)c1ccc(NC(=O)Nc2ccc(N(C)c3ccnc(NC4CC4)n3)cc2)cc1,60
2,Cc1onc(-c2ccc(Cl)cc2)c1-c1ccnn1S(=O)(=O)c1ccc(Cl)cc1,99
3,O=C(Nc1cccc(-c2ccc(-c3nc4ccccc4[nH]3)cc2)c1)Nc1ccc2c(c1)OCO2,8
4,CCOC(=O)CNC(=O)c1cc(=O)c2ccccc2o1,0

# Test system: HepG2
# Assay: GSK_TCMDC: Percent inhibition of human HepG2 cell line. Test compounds present at 10uM.
# Assay type: functional
row,Compound,Inhibition [%]
1,CCOC(=O)c1ccc(NC(=O)Nc2cccc(-c3ccc(-c4nc5cc(C(F)(F)F)ccc5[nH]4)cc3)c2)cc1,62
2,Cc1cc(NC(=O)Nc2ccc3nccc(N4CCN(C)CC4)c3c2)ccc1Br,31
3,Clc1ccc(Nc2nc(-c3ccccn3)cs2)nc1,36
4,Cc1cc(C2CCN(CCCCNC(=O)c3ccc(NC(=O)c4ccc(Cl)cc4)cc3)CC2)c(C)cc1OCCN(C)C,18
5,CCc1sc(-c2cc(Cl)ccc2OC)nc1C(=O)NCCN1CCCCC1.O=C(O)C(F)(F)F,3
6,Nc1ncc(-c2cccc(OCc3ccccc3)c2)cc1-c1nnc2ccc(Cl)nn12,0
7,O=C(/C=C/c1ccc(Cl)c(Cl)c1)N1CCCC(CCCN2CCC(c3c[nH]c4ccccc34)CC2)C1 (centres undefined),30
8,COc1ccc2nccc([C@@H](O)CN3CCC(NCc4cc5cccnc5[nH]4)CC3)c2n1.O=C(O)C(=O)O,7
9,Cc1cc(F)ccc1Nc1nc(N(C)c2ccccc2)c2cc(OCCCN(C)C)ccc2n1,31
10,CC1CN(c2cnn(Cc3cccc(NC(=O)Nc4ccc(F)cc4[N+](=O)[O-])c3)c(=O)c2Cl)CC(C)N1.O=C(O)C(F)(F)F (centres undefined),7
11,CC(CNC1CCN(CCn2c(=O)ccc3ccc(F)cc32)CC1)c1ccccc1 (centres undefined),0
12,COc1ccc(OCCn2cc(C(=O)c3ccco3)c3ccccc32)cc1,17
13,Cc1ccc2[nH]c([N-]C#N)nc2c1.[Na+],7
14,Cc1ccc(NS(=O)(=O)c2ccc(-c3ccccc3)cc2)c(Cn2cnc(N3CCCNCC3)cc2=O)c1.O=C(O)C(F)(F)F,10
15,CCNC(=O)N1CCN(c2nc(-c3ccccc3)nc(COC)c2Cc2ccc(C)cc2)CC1,27
16,Cc1sc2nc(CSc3ccccc3)nc(N3CCN(CC(=O)N4CCCC4)CC3)c2c1C,19
17,Cc1cccc(-c2nc(Nc3ccncc3)c3ccc([N+](=O)[O-])cc3n2)n1,0
18,CC(C)(C)c1nn(-c2ccccc2)c2[nH]c(=O)c(CNC3CCCC3)cc12,7
19,Cc1cc(OCC(=O)Nc2ccc(-c3nc4ccccc4[nH]3)cc2)cc(C)c1Cl,5
20,COc1ccc(CNC(=O)c2cc3c(=O)n4ccccc4nc3n(CCc3ccccc3)c2=N)cc1,26

row,Compound,Inhibition [%]
1,CC1CN(c2cnn(Cc3cccc(NC(=O)Nc4cccc(C(F)(F)F)c4)c3)c(=O)c2Cl)CC(C)N1.O=C(O)C(F)(F)F (centres undefined),19
2,CCCN(CCC)CCCN(CCCN(CCC)CCC)c1cc(C)nc(Nc2ccc(Cl)cc2)n1.Cl,34
3,CC(CN1CCN(CC(c2ccc(F)cc2)N2CCN(C)CC2)CC1)C(=O)c1ccc(O)cc1.O=C(O)/C=C\C(=O)O (centres undefined),0
4,CC(=O)Nc1ncc(C(=O)Nc2cccc(-c3cccc(-c4nc5cccc(C)c5[nH]4)c3)c2)s1,15
5,CS(=O)(=O)Cc1ccc(Nc2nccc(-c3c(-c4cccc(NC(=O)C5CCCCC5)c4)nn4ncccc34)n2)cc1,31
6,CS(=O)(=O)CCN(CCS(C)(=O)=O)Cc1ccc(-c2ccc3ncnc(Nc4ccc(OCc5cccc(F)c5)c(Cl)c4)c3c2)o1.Cc1ccc(S(=O)(=O)O)cc1,0
7,CS(=O)(=O)CCNCc1ccc(-c2ccc3c(Nc4ccc(Oc5ccccn5)cc4)ccnc3c2)o1,0
8,Cc1[nH]c2ccc(-c3ccccc3)cc2c(=O)c1Br,0
9,COc1ccc2c(OC)c(CNCCCCCCNCc3ccc4cc(OC)ccc4c3OC)ccc2c1.CS(=O)(=O)O,100
10,CCn1c(-c2nonc2N)nc2c(-c3cccc(NC(=O)Nc4ccccc4OC)c3)ncc(OCCCN)c21.O=C(O)C(F)(F)F,84
11,O=C(NCc1ccc(Cl)c(Cl)c1)c1cccc(C2CCCN(Cc3ccc4[nH]cnc4c3)C2)c1 (centres undefined),3
12,CCc1nnc2sc(-c3cccc(NC(=O)c4ccc(OC)c(Cl)c4)c3)nn12,3
13,C1=CN(Cc2ccccc2)C=CC1=C1C=Nc2ccccc21,8
14,Cc1csc(-c2ncc(OC[C@@H](N)Cc3ccccc3)cc2-c2ccc3[nH]nc(C)c3c2)c1.O=C(O)C(F)(F)F,48
15,CCCN(CCC)C(=O)c1cc(C(=O)N[C@@H](Cc2ccccc2)[C@H](O)CNCc2cccc(C(F)(F)F)c2)cc(N2CCCCS2(=O)=O)c1,0
16,O=C(NCc1cccc(OC(F)(F)F)c1)c1cnc2c(c1)nc(-c1c[nH]c(-c3ccccc3)n1)n2CCc1c[nH]cn1,0
17,CC(=O)c1ccc(NC(=O)Nc2ccc(N(C)c3ccnc(NC4CC4)n3)cc2)cc1,59
18,Cc1onc(-c2ccc(Cl)cc2)c1-c1ccnn1S(=O)(=O)c1ccc(Cl)cc1,0
19,O=C(Nc1cccc(-c2ccc(-c3nc4ccccc4[nH]3)cc2)c1)Nc1ccc2c(c1)OCO2,20
20,CCOC(=O)CNC(=O)c1cc(=O)c2ccccc2o1,22
